{"source": "PubChem BioAssay (Tox21)", "note": "Records with an inconclusive call do not appear. A number with no mark means an inactive call. Calls follow the shape of the full dose curve. % is scaled to controls: 0 for no effect and ±100 for the full control effect."}
{"assay": "qHTS assay to identify small molecule agonists of the AP-1 signaling pathway (AID 1159526)", "settings": "ME-180 AP-1-bla reporter, beta-lactamase FRET ratio, 5 h; series mostly up to 76.8 µM; activation: at the top concentration"}
{"smiles": "C1COCO1", "activation": "-6.34%"}
{"smiles": "O=S1OCCO1", "activation": "-1.39%"}
{"smiles": "CNCCCC1c2ccccc2C=Cc2ccccc21", "activation": "1.04% [at 35.3 µM]"}
{"smiles": "O=C(N/N=C/c1ccc([N+](=O)[O-])o1)c1ccc(O)cc1", "activation": "13.7% [at 35.3 µM]"}
{"smiles": "CC(=O)Nc1ccccc1C", "activation": "1.48%"}
{"smiles": "O=C(CCCN1CCC(O)(c2ccc(Br)cc2)CC1)c1ccc(F)cc1", "activation": "-0.564% [at 35.3 µM]"}
{"smiles": "CCOC(=N)CC(=O)OCC", "activation": "2.15%"}
{"smiles": "Cc1cc(C(=C2C=CC(=Nc3ccc(S(=O)(=O)O)cc3S(=O)(=O)O)C=C2)c2ccc(Nc3ccc(S(=O)(=O)O)cc3)cc2)ccc1N", "activation": "5.4% [at 35.3 µM]"}
{"smiles": "CCCCC(CC)C(=O)OCCOCCOCCOCCOC(=O)C(CC)CCCC", "note": "(stereo not given)", "activation": "19.2%"}
{"smiles": "CN1CCN(CCCN2c3ccccc3Sc3ccc(S(=O)(=O)N(C)C)cc32)CC1", "activation": "23.1% [at 35.3 µM]"}
{"smiles": "CCCCN(CCCC)CCCOC(=O)c1ccc(N)cc1", "activation": "-5.7% [at 35.3 µM]"}
{"smiles": "O=C(CCCCCCCCC#CI)Oc1ccccc1", "activation": "0.134% [at 35.3 µM]"}
{"smiles": "CSc1ccc(Oc2ccc(S(N)(=O)=O)cc2CN(C)C)cc1C", "activation": "-0.833%"}
{"smiles": "CN(C(=O)C(Cl)Cl)c1ccc(OC(=O)c2ccco2)cc1", "activation": "2.8% [at 35.3 µM]"}
{"smiles": "CC1CN(c2cc3c(cc2F)c(=O)c(C(=O)O)cn3-c2ccc(F)cc2F)CCN1", "note": "(stereo not given)", "activation": "2.03% [at 6.97 µM]"}
{"smiles": "CCC(C(=O)OCCOCCN(CC)CC)c1ccccc1", "note": "(stereo not given)", "activation": "1.87% [at 35.3 µM]"}
{"smiles": "C[C@@H]1C[C@H]2[C@@H]3CCC4=CC(=O)C=C[C@]4(C)[C@@]3(F)[C@@H](O)C[C@]2(C)[C@@]1(O)C(=O)CO", "activation": "5.74%"}
{"smiles": "CCCCCCCCCCCC(=O)[O][Sn]([CH2]CCC)([CH2]CCC)[O]C(=O)CCCCCCCCCCC", "activation": "2.43% [at 35.3 µM]"}
{"smiles": "COC(=O)[C@@H]1CC2=CC(=O)CC[C@]2(C)[C@@]23O[C@@H]2C[C@@]2(C)[C@@H](CC[C@@]24CCC(=O)O4)[C@H]13", "activation": "-1.32% [at 35.3 µM]"}
{"smiles": "CC1CC(O)CC(C)(C)C1", "note": "(stereo not given)", "activation": "-7.1%"}
{"smiles": "CCOC(=O)/C=C/C(=O)O", "activation": "4.65%"}
{"smiles": "C=CC(=O)NCOCC(C)C", "activation": "-3.21%"}
{"smiles": "O=C(O)c1c(O)c(-c2ccccc2)nc2ccccc12", "activation": "-3.49% [at 35.3 µM]"}
{"smiles": "CC(CCO)CCc1ccccc1", "note": "(stereo not given)", "activation": "3.29%"}
{"smiles": "COc1ccc(CCC(=O)c2c(O)cc(O[C@@H]3O[C@H](CO)[C@@H](O)[C@H](O)[C@H]3O[C@@H]3O[C@@H](C)[C@H](O)[C@@H](O)[C@H]3O)cc2O)cc1O", "activation": "0.59%"}
{"smiles": "COc1ccc(C(=O)c2cccc(O)c2)c(OC)c1", "activation": "-2.71%"}
{"smiles": "N#C/C(=C1/SC[C@@H](c2ccc(Cl)cc2Cl)S1)n1ccnc1", "activation": "1.35% [at 35.3 µM]"}
{"smiles": "Cc1cc(O)c2c(O)c3c(O)cccc3cc2c1", "activation": "-3.04% [at 35.3 µM]"}
{"smiles": "CCC(C)(C)C1CCC(O)CC1", "note": "(stereo not given)", "activation": "7.87%"}
{"smiles": "Cc1ccccc1N1C(=O)c2cc(S(N)(=O)=O)c(Cl)cc2NC1C", "note": "(stereo not given)", "activation": "-8.01% [at 35.3 µM]"}
{"smiles": "C/C=C(\\C)C(=O)OCCC(C)CCC=C(C)C", "note": "(stereo not given)", "activation": "-4.31%"}
{"smiles": "O=C(O)c1cccc(O)c1", "activation": "-0.627%"}
{"smiles": "COc1cc2c(N3CCN(C(=O)Nc4ccc(OC(C)C)cc4)CC3)ncnc2cc1OCCCN1CCCCC1", "activation": "-0.879% [at 35.3 µM]"}
{"smiles": "CCOC(=O)c1ccccc1C", "activation": "-8.42%"}
{"smiles": "CCCCCC=CCC=CCCCCCCCC(=O)OCC", "activation": "3.98% [at 35.3 µM]"}
